Screening data (PubChem BioAssay)
SENP8 block-1 = SENP8 protease inhibitors, primary screen, biochemical, luminescence; Sentrin-specific protease 8 (Homo sapiens), Q96LD8; purified SENP8, Z-RLRGG-aminoluciferin cleavage; 330,000 tested, 1.2% active; inhibition, % at 10 µM; in the data active means inhibition above about 50%
Target sequence (Q96LD8 whole entry, looked up): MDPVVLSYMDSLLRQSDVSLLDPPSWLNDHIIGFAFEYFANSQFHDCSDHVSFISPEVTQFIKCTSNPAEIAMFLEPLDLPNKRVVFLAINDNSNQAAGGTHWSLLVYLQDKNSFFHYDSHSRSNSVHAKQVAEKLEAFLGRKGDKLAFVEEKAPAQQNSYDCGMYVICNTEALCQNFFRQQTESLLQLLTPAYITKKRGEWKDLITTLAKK
PPC-1+TRAIL kill = compounds killing PPC-1 cancer cells with TRAIL present, primary screen, TRAIL potentiator project, ATPLite luminescence, uHTS; AID 1443, 2008; PPC-1 cells + TRAIL, ATPLite viability luminescence; 220,000 tested, 0.41% active; cell killing (% activity), % at 4 µM or 5 µM;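 active means cell killing above 50% in the first pass at 4 µM, then a duplicate retest at 5 µM averaging 50% or more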
SENP8 block-2 = human SENP8 protease inhibitors, primary screen, biochemical, fluorescence, Nedd8 protein substrate, uHTS. AID 602440, 2012. 360,000 tested, 0.64% active. recombinant SENP8. inhibition, % at 20 µM. Sentrin-specific protease 8 (Homo sapiens), Q96LD8; in the data active means inhibition mostly above about 40%, no sharp cut-off; inactive means mostly below about 27%
C8 TRAIL sens = viability loss with TRAIL in NB7+C8 cells, primary screen, TRAIL sensitizer project, cell-based, ATPlite luminescence; inhibition (viability loss, TRAIL sensitization), % at 10 µM; 360,000 tested, 1% active; AID 624354, 2012;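 active means compounds causing at least 50% loss of cell viability in the single-dose screen, relative to plate controls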
SENP7 block = SENP7 protease inhibitors, primary screen, biochemical, luminescence, uHTS | Sentrin-specific protease 7 (Homo sapiens), Q9BQF6 | recombinant SENP7, Z-RLRGG-aminoluciferin luminescence, 40 min | inhibition, % at 5 µM | 330,000 tested, 1.5% active;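 active means inhibition above about 50% at the single test dose, limit read from the data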
Target sequence (Q9BQF6 706-1050 limits assumed): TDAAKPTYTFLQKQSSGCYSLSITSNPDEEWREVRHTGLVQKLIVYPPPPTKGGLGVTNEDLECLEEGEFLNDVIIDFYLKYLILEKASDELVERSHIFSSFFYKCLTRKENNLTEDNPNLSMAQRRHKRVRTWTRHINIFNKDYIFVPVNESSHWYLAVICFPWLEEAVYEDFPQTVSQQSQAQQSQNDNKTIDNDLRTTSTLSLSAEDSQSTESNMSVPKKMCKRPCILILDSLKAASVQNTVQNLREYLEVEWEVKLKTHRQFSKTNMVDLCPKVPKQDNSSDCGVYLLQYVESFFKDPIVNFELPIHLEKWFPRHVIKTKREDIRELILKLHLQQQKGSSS
SENP6 block = SENP6 protease inhibitors, primary screen, biochemical, luminescence, uHTS | Recombinant SENP6 catalytic domain, aminoluciferin luminescence | inhibition, % at 10 µM | Sentrin-specific protease 6 (Homo sapiens), Q9GZR1 | 330,000 tested, 1.8% active;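 active means inhibition above about 50% at the single tested dose, limit read from the data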
PPC-1 tox = cytotoxicity in PPC-1 cells, confirmation, cytotoxicity control for TRAIL apoptosis potentiator project, cell-based, ATP content luminescence; PPC-1 viability, ATPlite luminescence, overnight; cytotoxicity, % at 5 µM; shares compounds with PPC-1+TRAIL kill; AID 1447, 2008; 1,200 tested, 50% active;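 active means reconfirmed compounds whose average cytotoxicity reaches 50% or more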
Large screens that a line does not name were inactive (follow-up assays come after a bar, where shown). In the library only some 3% were active in any assay of this set; here they are far more common.

O=C(c1cc(-c2ccc(F)cc2)nc2ccccc12)N1CCC1	none (no result: PPC-1+TRAIL kill)
CC1=CC2=NC(=O)/C(=C\c3cc(C)n(-c4ccccc4F)c3C)C(=N)N2O1	none
O=C(COC(=O)CN1C(=O)c2ccccc2C1=O)Nc1ccc(S(=O)(=O)N2CCCC2)cc1	none | PPC-1 tox inactive
O=C(C1Cc2ccccc2CN1S(=O)(=O)c1ccc(F)cc1)N1CCCCC1 (stereo unspecified)	none | PPC-1 tox inactive
Cc1cnc(NC(=O)c2ccc(OCC3CCCO3)cc2)s1 (stereo unspecified)	PPC-1+TRAIL kill 83, C8 TRAIL sens 87 | PPC-1 tox 86
CN(C)c1ccc(/C=C/c2ccc3ccccc3n2)cc1	PPC-1+TRAIL kill 92.5, C8 TRAIL sens 89.3 (no result: SENP8 block-1, SENP7 block, SENP6 block) | PPC-1 tox 91.9
COC(=O)c1ccccc1S(=O)(=O)Oc1ccc(-c2ccc(C(=O)O)cc2)cc1	none (no result: PPC-1+TRAIL kill)
CCOC(=O)c1ccccc1NC(=O)CSc1ccc(-c2cccnc2)nn1	none | PPC-1 tox inactive
COc1ccc(-c2cc3nc(C)cc(-c4ccc(OC)cc4)n3n2)cc1	none (no result: PPC-1+TRAIL kill)
COc1cc(CNC(=O)OC2CC3CC2[C@H]2CCCCN2C3=O)cc(OC)c1 (stereo partly specified)	none (no result: SENP8 block-1, PPC-1+TRAIL kill, SENP7 block, SENP6 block)
Cc1ccccc1C(=O)NCC(=O)OC(C)C(=O)NC(C)CCc1ccccc1 (stereo unspecified)	none (no result: PPC-1+TRAIL kill)
Cc1cc(C(=O)CSc2nc(N)cc(=O)[nH]2)c(C)n1CC1CCCO1 (stereo unspecified)	none (no result: PPC-1+TRAIL kill)
C=C1C(=O)O[C@@H]2C[C@@H](C)[C@@H]3C=CC(=O)[C@@]3(C)[C@@H](OC(C)=O)[C@H]12	PPC-1+TRAIL kill 62.5 (no result: SENP8 block-2, C8 TRAIL sens) | PPC-1 tox 51.7
CC(=O)c1sc2c(c1OC(=O)c1ccc(Cl)cc1Cl)c(=O)n(-c1ccccc1)c(=S)n2-c1ccccc1	none | PPC-1 tox inactive
Cc1ccc(C(=O)n2c(=S)nc3ccccn32)cc1	PPC-1+TRAIL kill 90.8 (no result: SENP8 block-1, SENP8 block-2, C8 TRAIL sens, SENP7 block, SENP6 block) | PPC-1 tox 90.3
Cc1cc(/C=C2/C(=N)N3C(=NC2=O)SN=C3S(C)(=O)=O)c(C)n1-c1ccccc1F	PPC-1+TRAIL kill 67.9, C8 TRAIL sens 84.9 | PPC-1 tox 70.1
CCNC(=O)C1(C)CCCN1C(=O)c1ccc(-c2ccccc2)cc1 (stereo unspecified)	none (no result: SENP8 block-1, PPC-1+TRAIL kill, SENP7 block, SENP6 block)
COc1ccc(-n2c(SCC(=O)N3CCCCC3)nnc2-c2cccnc2)cc1	none | PPC-1 tox inactive
O=C(CCN1C(=O)c2ccccc2S1(=O)=O)Nc1ccc2c(c1)OCCO2	none
Cc1ccccc1S(=O)(=O)N1CCN(c2ccc3c(c2)C2CC3CCN2C(=O)OCc2ccccc2)CC1 (stereo unspecified)	none (no result: SENP8 block-1, PPC-1+TRAIL kill, SENP7 block, SENP6 block)
N#Cc1ccc(CN2CCN(C(=O)CNS(=O)(=O)c3ccc4c(c3)OCCCO4)CC2)cc1	none (no result: PPC-1+TRAIL kill)
CCCn1c(N)c(C(=O)CSc2nnc(Cc3ccccc3)o2)c(=O)n(C)c1=O	none | PPC-1 tox inactive
COc1cc(/C=C/c2ccc3cccc(O)c3n2)cc(OC)c1OC	none (no result: PPC-1+TRAIL kill)
Cc1cccc(C(=O)N/N=C/c2ccc(OC3CSC3)cc2)c1	none
COC(=O)Cn1c(O)c(N=NC(=O)c2ccc3c(c2)OCO3)c2ccccc21	C8 TRAIL sens 60.8 | PPC-1 tox inactive
Cc1[nH]n(-c2ccccc2)c(=O)c1C(C[N+](=O)[O-])c1ccc(Br)cc1 (stereo unspecified)	SENP8 block-2 87.7 | PPC-1 tox inactive
O=C(OCc1ccccc1)N(CCF)c1cn(Cc2ccccc2)c(=O)n(Cc2ccccc2)c1=O	none (no result: SENP8 block-1, PPC-1+TRAIL kill, SENP7 block, SENP6 block)
O=C(CN1C(=O)c2ccccc2S1(=O)=O)c1ccc2c(c1)OCCCO2	PPC-1+TRAIL kill 86.0, C8 TRAIL sens 90.8 | PPC-1 tox 86.1
COC(=O)c1nc2n(n1)C(c1ccc(OC)c(OC)c1OC)C1=C(CCCC1=O)N2 (stereo unspecified)	none | PPC-1 tox inactive
CC(C)OC(=O)Nc1ccc2c(c1)N(C(=O)N1CCN(C)CC1)c1ccccc1CC2	PPC-1+TRAIL kill 74, C8 TRAIL sens 79 | PPC-1 tox 74
CN(C(=O)c1cccc(Nc2ccc(-c3ccc4c(c3)OCCO4)nn2)c1)C1CCCCC1	PPC-1+TRAIL kill 52.6, C8 TRAIL sens 68.2 | PPC-1 tox 54.8
COc1ccc(N2CCN(Cc3nc4cc(Cl)ccc4c(=O)[nH]3)CC2)cc1	none | PPC-1 tox inactive
O=C(Nc1ccc2c(c1)nc1n2CCSC1)c1ccccc1	PPC-1+TRAIL kill 57.4, C8 TRAIL sens 62.2 | PPC-1 tox inactive
CN1CCN(C(=O)OCCOCCOC(=O)N2CCN(C)CC2)CC1	none (no result: SENP8 block-1, PPC-1+TRAIL kill, SENP7 block, SENP6 block)
CC(C)CNC(=O)c1ccc(-c2ccc(F)c(F)c2)c2ccoc12	none (no result: SENP8 block-1, PPC-1+TRAIL kill, SENP7 block, SENP6 block)
CCn1c(Cl)c(C=O)s/c1=N\S(=O)(=O)c1ccccc1	none | PPC-1 tox inactive
CCN(CC)CCn1nc2c3c(cccc3c1=O)-c1ccccc1-2	none | PPC-1 tox inactive
Cc1ccc(/C=N/NC(=O)c2ccc3c(c2)OCCO3)s1	none | PPC-1 tox inactive
O=C(N/N=C/c1c(Cl)[nH]c2ccccc12)c1ccc2c(c1)OCCO2	PPC-1+TRAIL kill 65.0, C8 TRAIL sens 65.9 | PPC-1 tox 63.9
Cc1ccc(NC(=O)c2cc3ccccc3o2)cc1S(=O)(=O)N(C)C	C8 TRAIL sens 66.9 (no result: SENP8 block-1, SENP7 block, SENP6 block) | PPC-1 tox inactive
COc1ccc(-c2nc(Cn3c(SCc4ccc(C)cc4)nc4ccncc43)c(C)o2)cc1OC	none | PPC-1 tox inactive
O=C(COc1ccccc1Cl)OCC(=O)N1CCN(S(=O)(=O)c2ccccc2)CC1	none | PPC-1 tox inactive
CC(=O)Nc1cccc(-c2csc(Nc3ncccn3)n2)c1	none (no result: SENP8 block-1, SENP8 block-2, C8 TRAIL sens, SENP7 block, SENP6 block)
C=CCn1c(SCC(=O)NC(=O)NCCC)nnc1C1CCCCC1	none | PPC-1 tox inactive
COCCn1c(-c2ccc(Br)cc2)csc1=Nc1cccnc1	none | PPC-1 tox inactive
CCOC(=O)C1CCN(C(=O)COC(=O)c2oc3ccccc3c2C)CC1	none (no result: PPC-1+TRAIL kill)
CN(C)C(=S)Nc1nc2ccccc2s1	none (no result: SENP8 block-1, SENP7 block, SENP6 block)
Cc1cccn2c1nc(=S)n2C(=O)c1ccco1	none (no result: SENP8 block-1, SENP7 block, SENP6 block)
CCCn1c(NC(=O)c2ccc(C)cc2)nc2ccccc21	none
CCOC(=O)c1c(N2CCN(c3ccccc3)CC2)cc(C)nc1C	none (no result: PPC-1+TRAIL kill)
CCOC(=O)c1c(Nc2ccccc2N)cc(C)nc1C	none | PPC-1 tox inactive
Cc1ccc2[nH]c(-c3cccc(F)c3)cc(=O)c2c1	none
Cc1ccc(CSc2nc3ccncc3[nH]2)cc1	PPC-1+TRAIL kill 97.0, C8 TRAIL sens 93.0 | PPC-1 tox 97.3
